Data on eight molecules can be found in PubChem BioAssay (NCI).

What all share (test): NCI-60 one-dose screen, 48 h (100 = growth as untreated, 0 = no growth, -100 = all killed)
What all share (conditions): 10 µM unless noted

For assay [1], the system named is HCT-15 colon.
Assay [2] deals with HT29 colon.
In assay [3] the test system is SNB-75 CNS.
Assay [4] has as its system SNB-19 CNS.
For assay [5], the system named is PC-3 prostate.
The test system of assay [6] is SK-MEL-5 melanoma.
Assay [7] concerns UACC-62 melanoma.
Assay [8] relates to LOX IMVI melanoma.
Assay [9] concerns SK-MEL-28 melanoma.
For assay [10], the system named is SK-MEL-2 melanoma.
Assay [11] deals with EKVX NSCLC.
Assay [12] relates to SN12C renal.
Assay [13] relates to UO-31 renal.
Assay [14] concerns TK-10 renal.
Assay [15] concerns ACHN renal.
Assay [16] has as its system CAKI-1 renal.
The subject of assay [17] is A498 renal.
Assay [18] concerns CCRF-CEM leukemia.
Assay [19] relates to MOLT-4 leukemia.
Assay [20] relates to U251 CNS.

Compounds without any hit were thinned out: in the full panel of roughly 83,000, 20% have a hit.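 96-well plates, one dose, 48 hours. Percent growth reported; active if below 10.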 Unmarked numbers belong to inactive results. Calls of active or inactive are those of the source.

On to `O=S(=O)(OCCO)c1ccccc1`, for which the growth in [1] is 103%; in assay [2], 98.9%; in assay [3], 75%; in assay [4], 102%; in [5], 99.3%; in assay [6] it was 94.4%. Also, the growth in assay [7] was 94.2%; in assay [8], 103%; in assay [9], 110%; in [10] it was 102%; in assay [11], 103%; in [12] it was 96.2%. In addition, the growth is 90.4% in assay [13]; 100% in [14]; 104% in assay [15]; 88.2% in assay [16]; 110% in assay [17]; 61.8% in [18]. Moreover, the growth in assay [19] is 108%.

With `C[C@H]1C(=O)C23CCC1C[C@@]21O[C@@H]2C(C)(C)C=CC(=O)C23COC1=O`, the growth in [1] is 109%; in assay [2], 110%; in [3] it was 83.6%; in assay [4] it was 100%; in assay [20], 105%; in assay [6], 103%. Also, the growth in assay [8] was 93.7%; in assay [9], 111%; in assay [10], 104%; in assay [12], 103%; in assay [13] it was 81.5%; in [14], 98.9%. Also, the growth in assay [15] is 104%; in assay [16] it was 101%; in assay [17] it was 92%; in [18] it was 71.7%; in assay [19], 102%.

With `CCCCCCCCCCCCCCn1c2ccccc2c2c3c(c4c5cc(OC)ccc5oc4c21)C(=O)NC3=O`, the growth in [1] is 94.9%; in assay [2], 103%; in assay [3] it was 81.4%; in assay [4] it was 105%; in [5], 107%; in [6], 102%. Further, the growth in assay [7] was 101%; in [8], 103%; in assay [9], 107%; in assay [10] it was 113%; in [11] it was 105%; in assay [12] it was 101%. The growth is 88.5% in assay [13]; 109% in [14]; 103% in assay [15]; 93.2% in assay [16]; 103% in assay [18]; 123% in assay [19].

Take `OC[C@@H](O)[C@@H](O)CO`: the growth in assay [1] was 102%; in [2], 106%; in assay [3], 100%; in assay [4], 98.3%; in assay [20], 98.7%; in [6], 104%. The growth in assay [7] is 98.3%; in [8] it was 91.3%; in [9], 112%; in assay [11], 107%; in assay [12], 99.6%; in assay [13], 80.5%. Also, the growth is 111% in assay [14]; 103% in assay [15]; 93.9% in assay [16]; 101% in assay [17]; 100% in assay [18]; 94.8% in assay [19].

For `Brc1ccc(SCN(CSc2ccc(Br)cc2)Cc2ccccc2)cc1`, the growth in [1] was 78.8%; in [2], 78.9%; in assay [3] it was 66.4%; in assay [4] it was 84.2%; in assay [5], 26.4%; in [6], 91.2%. In addition, the growth in assay [7] was 92%; in assay [8] it was -15.5% (active); in assay [9] it was 101%; in assay [10], 94.6%; in assay [12], 27.3%; in assay [13], 39%. For the same molecule, the growth in assay [14] is 113%; in assay [15], 87.3%; in assay [16] it was 73%; in [17] it was 56.3%; in assay [18], 4.88% (active); in assay [19], 17%.

As for `O=C1C(Br)=C(c2ccccc2)C(=O)C(Br)=C1c1ccccc1`, the growth in assay [1] is 85.7%; in [2] it was 110%; in [3], 78%; in [4] it was 93.6%; in assay [5], 91.5%; in [6] it was 98.5%. Also, the growth in [7] is 83.1%; in assay [8], 97.5%; in assay [9] it was 107%; in assay [10], 99.6%; in assay [12], 95.2%; in assay [13], 77.9%. The growth in assay [14] is 102%; in assay [15], 92.2%; in assay [16] it was 94%; in assay [17], 67.3%; in assay [18] it was 31.9%; in assay [19] it was 52.7%.

Consider `Clc1ccc(C2=NN(c3ccccc3)[C@H](c3cn(-c4ccccc4)nc3-c3ccccc3)C2)cc1`, for which the growth in assay [1] is 103%; in [2], 94.6%; in assay [3], 97%; in assay [4], 103%; in assay [5], 93.9%; in assay [6], 114%. The growth is 107% in assay [7]; 96.4% in assay [8]; 110% in assay [9]; 97.7% in [10]; 94.9% in assay [11]; 103% in assay [12]. In addition, the growth in assay [13] was 94.8%; in [14], 114%; in assay [15], 103%; in [16], 99.9%; in assay [17] it was 109%; in assay [18], 116%. Also, in assay [19], the growth is 93.6%.

Turning to `Nc1nc2c(s1)CCc1c-2c(Br)n(Cc2ccccc2)c1Br`, the growth in assay [1] is 50.8%; in assay [2], 97.6%; in [3], 89.5%; in assay [4], 105%; in [5], 89.1%; in [6], 89.3%. Besides, the growth in assay [7] is 78.3%; in assay [8] it was 86.1%; in assay [9] it was 100%; in assay [10], 99.7%; in assay [12], 87.7%; in assay [13], 72.9%. In addition, the growth was 88.1% in assay [14]; 19.4% in assay [15]; 81.5% in assay [16]; 91.5% in [17]; 2.66% (active) in [18]; 11% in assay [19].
